Laboratory results from PubChem BioAssay (NCI).
Compounds without any hit were thinned out: in the full panel of roughly 83,000, 20% have a hit.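 Results are percent growth after 48 hours of single-concentration exposure. 100 means growth as in untreated cells, lower positive values show inhibition; negative values down to -100 show cell death.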 Values without a mark were called inactive. The source made the active and inactive calls. Rule for the calls: active = growth percent below 10; inactive = the rest.

Assays:
Test in all cases: NCI-60 one-dose screen, 48 h (100 = growth as untreated, 0 = no growth, -100 = all killed)
[1] = test system: SK-MEL-2 melanoma; conditions: 10 µM unless noted
[2] = test system: EKVX NSCLC; conditions: 10 µM unless noted
[3] = test system: SN12C renal; conditions: 10 µM unless noted
[4] = test system: UO-31 renal; conditions: 10 µM unless noted
[5] = test system: TK-10 renal; conditions: 10 µM unless noted
[6] = test system: ACHN renal; conditions: 10 µM unless noted
[7] = test system: CAKI-1 renal; conditions: 10 µM unless noted
[8] = test system: A498 renal; conditions: 10 µM unless noted
[9] = test system: MOLT-4 leukemia; conditions: 10 µM unless noted
[10] = test system: SR leukemia; conditions: 10 µM unless noted
[11] = test system: RPMI-8226 leukemia; conditions: 10 µM unless noted
[12] = test system: OVCAR-8 ovarian; conditions: 10 µM unless noted
[13] = test system: OVCAR-5 ovarian; conditions: 10 µM unless noted
[14] = test system: OVCAR-4 ovarian; conditions: 10 µM
[15] = test system: SK-OV-3 ovarian; conditions: 10 µM unless noted
[16] = test system: OVCAR-3 ovarian; conditions: 10 µM unless noted
[17] = test system: HS 578T breast; conditions: 10 µM unless noted
[18] = test system: NCI/ADR-RES ovarian; conditions: 10 µM unless noted
[19] = test system: CCRF-CEM leukemia; conditions: 10 µM unless noted
[20] = test system: IGROV1 ovarian; conditions: 10 µM unless noted

| Structure (SMILES) | growth [1] | growth [2] | growth [3] | growth [4] | growth [5] | growth [6] | growth [7] | growth [8] | growth [9] | growth [10] | growth [11] | growth [12] | growth [13] [%] | growth [14] | growth [15] [%] | growth [16] | growth [17] | growth [18] | growth [19] [%] | growth [20] |
| --- | --- | --- | --- | --- | --- | --- | --- | --- | --- | --- | --- | --- | --- | --- | --- | --- | --- | --- | --- | --- |
| CCCCOC(=O)c1c(C)[nH]c(/C=C2\N=C(c3ccc[nH]3)C=C2OC)c1C | -64.6% (active) | -8.89% (active) | 8.83% (active) | -72.2% (active) | 9.12% (active) | -40.4% (active) | -29.2% (active) | -13.4% (active) | 8.13% (active) | 14.5% | -32.1% (active) | 7.7% (active) | 11 | 3.84% (active) | 34.7 | -37.6% (active) | -23.2% (active) | 8.85% (active) |  |  |
| COc1ccc2c(c1)c(-c1noc(C(=O)c3cn(C)c4ncc(Br)cc34)n1)cn2C | 97.4% | 75.4% | 77.6% | 70.5% | 21.8% | 39.8% |  | 48.5% | 77.2% | 64% | 62.2% | 74.4% | 80.4 | 42.9% |  | 30.5% | 27.8% | 59.7% | 56.9 | 54.3% |
| COc1cc2c(=O)[nH]c3cc([N+](=O)[O-])ccc3c2cc1[N+](=O)[O-] | 86.1% | 48.3% | 52.6% | 19.6% | 52.1% | 21.8% |  | -2.09% (active) | 9.72% (active) | 32.2% | 57.2% | 45.9% | 74.1 | 54.1% | 77.4 | 63.7% | 66.6% | 48.7% | 46.5 | 41.5% |
| CCN(CC)CCS(=O)(=O)CCNc1ccnc2cc(Cl)ccc12 | 15.2% | 26.7% | 18.5% | -25.6% (active) | 13.5% | 7.29% (active) | 8.63% (active) | -29.1% (active) | -30.1% (active) | 6.28% (active) | -4.96% (active) | 14.5% | 18.6 | 24.7% | 22.5 | -14.9% (active) |  | -14.2% (active) |  |  |
| CC(C)OC(=O)Nc1cc(F)c(F)cc1F | 95.4% | 94.1% | 102% | 86.1% | 96.3% | 101% |  | 93.6% | 103% | 102% | 101% | 100% | 93.5 | 103% | 100 |  | 101% | 102% | 103 | 95.5% |
| COc1cc(/C=C/C(=O)/C=C/c2ccc(-n3ccnc3)cc2)ccc1O | 106% | 97.9% | 76.6% | -25.7% (active) | 101% | 48.3% | 91.5% | 96.8% | 33.4% | 25.1% | -5.38% (active) | 29.2% | 100 |  | 91.5 | 34.4% | 86% | 99% |  | -28.4% (active) |
| Cn1cc(-c2noc(-c3cn(C)c4ncc(F)cc34)n2)c2cc(Br)ccc21 | 103% | 58.4% | 60.2% | 79.8% | 46.5% | 40.3% | 53.5% | 91.9% | 71.1% | 37.1% | 87.9% | 55.2% | 64.4 | -40.3% (active) | 84.4 | 38.5% | 58.7% | 61.5% |  | 73.3% |
| Cn1cc(-c2noc(-c3cn(C)c4ncccc34)n2)c2cc(Cl)ccc21 | 97.3% | 89.3% | 92.1% | 78.9% | 89.5% | 89.3% | 86.6% | 82.7% | 96.1% | 82.2% |  | 96% | 79.7 | 98.3% | 89 |  | 111% | 89.8% |  | 99.8% |
